Assay outcomes: PubChem BioAssay, several laboratories
GRK2 inh – inhibitors of human GRK2 displacing RNA aptamer; inhibition of aptamer binding, % at 10 µM; P25098; bead flow cytometry, FAM-aptamer displacement from GRK2; 330,000 tested, 0.59% active;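 active means inhibition of aptamer binding above 40%, roughly 3 SD of noise, on plates passing a quality check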;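 further: median bead fluorescence of bound FAM aptamer so fluorescent compounds give negative values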
NadD inh – NadD (S. aureus) enzyme inhibition | purified NadD enzyme, colorimetric absorbance read-out | inhibition, % at 20 µM | 360,000 tested, 0.78% active; in the data active means inhibition above about 26%
PP1 counter – PP1-alpha (human) inhibition in PP5 counter-screen; 320,000 tested, 0.9% active; P62136; AID 2235; inhibition, % at 6.7 µM; purified PP1alpha, OMFP fluorescence;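 active means inhibition above the mean inhibition of all tested compounds plus 3 SD, computed separately for each screening campaign, cut at about 15% in these data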
Target sequence (P62136 whole entry, looked up): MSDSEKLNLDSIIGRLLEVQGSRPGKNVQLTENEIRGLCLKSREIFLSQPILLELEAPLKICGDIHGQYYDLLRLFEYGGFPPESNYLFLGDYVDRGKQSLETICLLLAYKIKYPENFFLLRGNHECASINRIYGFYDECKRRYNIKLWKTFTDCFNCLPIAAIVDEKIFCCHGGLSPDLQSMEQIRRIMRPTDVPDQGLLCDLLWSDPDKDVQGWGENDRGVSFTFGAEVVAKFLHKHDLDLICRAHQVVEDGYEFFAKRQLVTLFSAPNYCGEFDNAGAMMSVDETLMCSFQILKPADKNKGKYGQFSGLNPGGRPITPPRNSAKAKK
B2AR ag – activates human beta-2 adrenergic receptor causing internalization | P07550 | Am2.2-beta2AR cells, FAP receptor internalization, flow cytometry | response, % (test concentration not listed) | 340,000 tested, 0.43% active;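 active means response above a set limit, near 3 SD of response in nonfluorescent compounds, cut at about 42% in these data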
Granule exo inh – lytic granule exocytosis inhibition | TALL-104 LAMP-1 surface exposure, flow cytometry; cells stimulated with thapsigargin and PMA | inhibition, % at 10 µM | 360,000 tested, 0.66% active;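 active means inhibition above about 55%, limit read from the data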
* = called active by the depositor; . = not tested or not shown. Compounds with a hit are over-represented: about 2.9% of the library has one in this group of screens.

SMILES | GRK2 inh | NadD inh | PP1 counter | B2AR ag | Granule exo inh
c1coc(-c2nc(-c3ccco3)c(-c3ccco3)nc2-c2ccco2)c1 | 0 | 46* | 43* | 2 | .
C/C(=N\Nc1cc(C)nc(NCc2ccccc2)n1)c1cccc([N+](=O)[O-])c1 | 0 | 2 | -2 | 15 | 94*
CN(C)c1ccc(/C=N/N=C2/NC(=O)/C(=C/c3ccc([N+](=O)[O-])cc3)S2)cc1 | 2 | 50* | -1 | -74 | 3
Cc1ccc(C)n1Cc1ccc(C(=O)O)cc1 | 88* | 3 | 18* | -5 | -3
CN(C)CCCN(C(=O)c1ccc(S(=O)(=O)N2CCc3ccccc3C2)cc1)c1nc2c(F)cccc2s1 | 0 | 6 | 10 | 31 | 16
C#CCCc1cscc1/C=[N+](\[O-])c1ccc(C(=O)OCC)cc1 | 0 | 1 | 15* | -4 | 2
C=CCNc1nc(S(=O)Cc2ccc(C)cc2)nc2c1CCCC2 (configuration not stated) | 3 | 3 | 3 | 53* | -1
Cc1cc2cc(C=O)c(Cl)nc2cc1C | 2 | -4 | 1 | 48* | 21
CC1=C(C(=O)OCCOC(C)C)C(c2cc3c(cc2Br)OCO3)C2=C(CCCC2=O)N1 (configuration not stated) | 1 | 5 | -2 | -18 | 100*
CC(C)(C)OC(=O)C[C@@H]1C/C=C\C[C@@H](CC(=O)N(CCO)Cc2ccccc2)C(=O)NC[C@H](c2ccccc2)OC1=O | 0 | 2 | . | 23 | 76*
O=C(COc1ccccc1)Nc1nnc(-c2ccc(Cl)cc2)o1 | 1 | 4 | 17* | 3 | 2
COc1ccccc1-n1c(=O)c(C#N)c(-c2ccc([N+](=O)[O-])cc2)c2cc(C(=O)c3cc(F)ccc3O)cnc21 | 1 | -4 | 0 | 4 | -1
O=C(Nc1ccc(C2=NCCN2)cc1)c1ccc(Cl)c(C(=O)Nc2ccc(C3=NCCN3)cc2)c1 | 0 | . | 7 | . | .
COc1cc(/C=C/C(=O)OCC(=O)c2ccc(OC(F)F)cc2)ccc1O | 1 | -11 | . | 7 | 67*
CCC(=O)c1ccc(OCC(=O)O)c(OC)c1 | 1 | 6 | -6 | 4 | 4
CCc1cc(C(=O)N=Nc2c(O)[nH]c3c(Br)cc(Br)cc23)c2ccccc2n1 | 3 | 54* | 14 | -7 | 1
CC1(C(=O)NS(=O)(=O)c2ccccc2)CCN1C(=O)CC1CCCCC1 (configuration not stated) | . | -2 | . | . | -7
CC(=O)OCCN1c2ccccc2Sc2cnccc21 | . | -4 | . | . | -3
COc1ccc(-c2cc(C(=O)N3CCCCCC3)c3ccccc3n2)cc1 | . | 0 | . | 3 | -2
Cc1cc(C(F)(F)F)c2c(n1)sc1c(O)cc(=O)[nH]c12 | 1 | 7 | -3 | 13 | -1
COc1ccc(OC(=O)N2C/C(=C/c3ccccc3)C(=O)/C(=C\c3ccccc3)C2)cc1 | . | -4 | . | 24 | 62*
CS(=O)(=O)Nc1ccccc1C(=O)Nc1cc(Cl)cc(Cl)c1 | 99* | -4 | 1 | 14 | 4
COC(=O)[C@]1(C)N[C@H](c2ccc(SC3CCCCC3)c(OC)c2)[C@@H]2C(=O)N(C)C(=O)[C@@H]21 | . | -3 | 1 | -1 | 1
Cc1cccc(-n2nc3c(c2NC(=O)c2ccco2)CS(=O)(=O)C3)c1C | 3 | -2 | -3 | -4 | 3
Cc1ccc(-n2c(SCC(=O)N/N=C/c3c(C)nn(-c4ccccc4)c3C)nc3ccccc3c2=O)cc1 | 0 | 22 | 1 | -4 | 0
SMILES | GRK2 inh | NadD inh | PP1 counter | B2AR ag | Granule exo inh
COc1cc(/C=C2\SC(=O)N(CCN)C2=O)ccc1OS(=O)(=O)c1cc(C)ccc1C | . | 13 | . | 23 | 73*
NC1=NC(=O)/C(=C\c2cc([N+](=O)[O-])ccc2Cl)S1 | 0 | 0 | -2 | 16 | 1
CC(C)N1CC2(CC(c3ccccc3C(F)(F)F)=NO2)CN1C(=O)c1ccco1 (configuration not stated) | . | 2 | . | . | -1
Cc1cccc(N=C2NC(=O)/C(=C/c3cccn3C)S2)c1C | 0 | -5 | -1 | 14 | 3
COc1ccc(NC(=O)NC(=O)c2ccccc2)cc1 | 0 | -2 | 1 | 1 | -2
COC(=O)[C@H](Cc1ccccc1)NC(=O)Cn1ccc(NC(=O)OCc2ccccc2)nc1=O | 5 | -7 | -2 | -1 | -9
N#C/C(=C/c1ccc(N2CCCC2)c([N+](=O)[O-])c1)c1nc2ccccc2[nH]1 | 4 | 36* | 1 | 82* | -1
C[C@@H]1CC[C@]2(C(=O)O)CC[C@]3(C)C(=CCC4[C@]56CC[C@@](O)(OC5)C(C)(C)C6CC[C@]43C)C2[C@H]1C (some centres not stated) | 0 | 5 | 12 | 3 | 0
COc1ccc(CCN2C(=O)C3CC(C)=C(C)CC3C2=O)cc1OC (configuration not stated) | 3 | 2 | -4 | 0 | 0
O=C1NN(c2cccc(Br)c2)C(=O)/C1=C/c1ccc(-c2cc([N+](=O)[O-])ccc2O)o1 | 0 | 70* | -3 | . | 13
O=C(CNC(=O)/C=C/c1ccco1)N=Nc1c(O)[nH]c2ccccc12 | 50* | 34* | 8 | 5 | 3
Cc1ccc(C(=O)N/C(=C\c2ccc(-c3cccc([N+](=O)[O-])c3)o2)C(=O)NCCCN(C)C)cc1 | 0 | -11 | -1 | -4 | 1
Cc1nc2cc(C(=O)OCC(=O)NC34CC5CC(CC(C5)C3)C4)ccc2n1-c1ccccc1 | 41* | 6 | 0 | -2 | 2
CCOC(=O)C(C(=O)OCC)C1OC(=O)c2cc3c(cc21)C(=O)OC3C(C(=O)OCC)C(=O)OCC (configuration not stated) | 0 | -2 | -3 | 3 | 0
Cc1ccc(NC(=O)Cn2c(O)c(N=NC(=O)c3cc4ccccc4cc3O)c3ccccc32)cc1 | 0 | 46* | 11 | -3 | 7
Cc1ccc(Cn2c(=N)c(S(=O)(=O)c3ccc(Br)cc3)cc3c(=O)n4ccccc4nc32)cc1 | 3 | 23 | 0 | -5 | -4
COc1ccc(CC(=O)OCC(=O)NCc2ccc3c(c2)OCO3)cc1OC | 9 | -2 | . | 0 | 3
O=C(Nc1cccc(S(=O)(=O)NCc2ccco2)c1)c1cc(-c2ccc(F)cc2)nc2ccccc12 | 4 | 13 | 8 | 12 | -4
N#CC1=C(c2ccccc2)/C(=C/c2ccccc2)OC1=O | 0 | 0 | 5 | 36 | 66*
Cc1ccccc1C(=O)OCC(=O)NCc1ccco1 | 8 | 1 | . | -3 | 62*
CCN1CCCC1CNC(=O)c1ccc2c(c1)NC(=O)/C(=C\c1ccc(C)cc1)S2 (configuration not stated) | 0 | 19 | 2 | 34 | 61*
O=C1c2ccccc2C(=O)N1CCCc1cn(C[C@H]2CC[C@@H]([C@@H]3CC[C@H](Cn4cc(CCCN5C(=O)c6ccccc6C5=O)nn4)O3)O2)nn1 | 2 | -6 | 0 | -7 | 67*
C/C(=N\NC(=O)C(c1ccccc1)c1ccccc1)c1ccccn1 | 2 | -4 | 2 | 46* | 0
COc1ccc(/C=C2\SC(=S)N(CC(=O)NC3C=CS(=O)(=O)C3)C2=O)cc1 (configuration not stated) | 0 | 14 | 16* | . | -16
CC(C)c1cc(C(C)C)c(S(=O)(=O)N2c3ccccc3[C@@]3(Br)C[C@H]4C(=O)N[C@@H](Cc5ccccc5)C(=O)N4[C@@H]23)c(C(C)C)c1 | 0 | . | 16* | . | .
CC(=O)Nc1ccc(NC(=O)COc2ccc(-c3ccc(C#N)cc3)cc2)cc1 | 1 | -6 | 17* | 8 | -3
